Hit rate of the full screen: of about 53,000 sequences, about 3,700 (7%) were called active.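 How the source made its calls: active means gene knockdowns whose robust z-score for IL-1 alpha signal is at least 2 or at most -2, so actives lie on both sides; inactive means the rest.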 The sample as a whole holds a higher share of actives than the screen did.

The assay is described as follows: Components of the Cytosolic LPS Sensing Pathway: Gene Identification via Genome-wide siRNA Screen.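 Further: robust z of the log signal after scaling to non-targeting control siRNA wells of the plate.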 To be noted: RAW264.7 macrophages, IL-1a HTRF, actives lie on both sides, screened at 100 nM (by protocol), cells primed 5 h with Pam3CSK4 first. The method, boiled down: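 RAW264.7; siRNA 100 nM final, RNAiMAX, 48h 37 degrees C; Pam3CSK4 5 h; LipidA + TransIT-TKO 24 h; IL-1a HTRF; CellTiter-Glo viability; robust z vs negative-control median.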
In general terms: Time-resolved FRET reads energy transfer from a long-lived donor to a nearby acceptor.
For the sequence CCUCUGAGUGGAACACCUATT against Sfr1, the z-score was -3.54 (active).

In the case of GGCAUCUUCGAAAAAUGAUTT against Reck, the z-score was -0.552 (inactive).

With CCAGUGUUGGUAACAAUAUTT against Stat4, the z-score was 0.0489 (inactive).

With GCUUUGAUGUCGAUGGGCUTT against Arg1, the z-score was -2.01 (active).

Turning to GAAUGAACUGCUGAAAAAGTT against Klra16, the z-score is 0.462 (inactive).

As to GGCUUUGAUGUCAGCACUGTT against Ngrn, the z-score was 0.247 (inactive).

With GCAUAGUGACCAUGGAUAATT against Olfr807, the z-score was 0.95 (inactive).

With GGAACGACAAUAAAGCUUATT against Ninj1, the z-score is 0.029 (inactive).

Turning to CCUCAUUUAGAUGUCUUGATT against Ran, the z-score is -0.0987 (inactive).

Consider CGAAGGUCAAACAGUUUGATT against Stxbp6, for which the z-score is -0.558 (inactive).

Consider GGCAGAAAAGAUAGCAUCUTT against Cops4, for which the z-score is 0.413 (inactive).

Take GGAACUUCAUAAACACUUGTT against Oas3: the z-score is -0.545 (inactive).

On to GGAAUGUCACUUUGACUCUTT against Arxes1, for which the z-score was -0.533 (inactive).

Take GGGCUUACUGCUUAAUAGATT against Fundc2: the z-score is 0.481 (inactive).

Take GGACACAGACCUUUGUUAATT against Lpar6: the z-score is -0.0566 (inactive).

As for GACCUUCCAGGUCAAGUUGTT against Plcg1, the z-score was 2.56 (active).

Turning to GCAGAAACGAUUGUACCAUTT against Ar, the z-score is 1.37 (inactive).

With “CGGACACAUGAUUGUCUUCTT against Npas1”, the z-score was 1.25 (inactive).

As to GGGCAGUGAAAUCCUGUCUTT against Trim16, the z-score is -2.81 (active).

In the case of GGUGUUUUGUGAAUUGAAATT against Leprotl1, the z-score was -1.05 (inactive).

For GGAAAUCUGAGUGUGCACUTT against Pcdhgb1, the z-score is 1.45 (inactive).

In the case of GGGCAACUUUGAGUUCGAATT against Dok2, the z-score is 0.294 (inactive).

Consider GGAUGAAGUGUGUUUUGGCTT against Sim1, for which the z-score is 0.95 (inactive).

GAGCAUCUGUGUAGAAGUGTT against Thrsp: the z-score is 0.786 (inactive).

On to GGCCCUGUGUCAAAUCAGUTT against Zfand6, for which the z-score is 2.1 (active).

Turning to GCCCAUGUUUGUGAGGGUUTT against Fem1al, the z-score was -0.0893 (inactive).

With GGCAAAUAAAUUCAGCAAGTT against Pum3, the z-score is -0.0642 (inactive).

Take GAAUCUGGUGAAGUAUUAUTT against Phip: the z-score is 0.518 (inactive).

Take GGUGGACAAGCAAGUCUAGTT against Ube2o: the z-score is 1.97 (inactive).

GGUUCGUAAAAUUAUUAGGTT against Vcl: the z-score is 1.09 (inactive).

Take CCCAUUGGAACUGCUGUAATT against Metrnl: the z-score was 0.932 (inactive).

GGGUAUUAAGCAGGGAUCGTT against 1810009A15Rik: the z-score is 1.11 (inactive).

For CGUACAUCGUCGAGAUUUUTT against Rims1, the z-score was 0.839 (inactive).

GCUAUGUGGACGUGACCUATT against Chrnb4: the z-score was -0.739 (inactive).

On to GGAGCUGAUAGGACUGAUGTT against Snap47, for which the z-score is 2.16 (active).

Regarding GCCUUAUCCUGAGAAUGGCTT against Lrrc47, the z-score is -0.61 (inactive).

Consider GCCACACACCUUCUAUAAUTT against Ptprs, for which the z-score was -0.62 (inactive).

Consider GUCCUGAAAAUGCUAUUCUTT against Olfr68, for which the z-score is 0.281 (inactive).

On to GGAAGAAUUCUCAAAGAAUTT against Scyl3, for which the z-score is -0.343 (inactive).

GCGUAGGUCAUCCUUGUAATT against Samd4: the z-score was -2.22 (active).

On to GCACAACGGUUCGUUGUUATT against 4933427E11Rik, for which the z-score is -1.17 (inactive).

In the case of GGAAUAUGACUACAUGAAATT against Calu, the z-score was -0.0124 (inactive).

With GGUGAGACUAUAAAGAUAATT against Piwil4, the z-score is 0.841 (inactive).

As to GGGAAGGACUGUAAGAAAATT against Dipk1a, the z-score was -0.252 (inactive).

On to GGAACAAUGCUCAAUUUUUTT against Rfc1, for which the z-score is 1.63 (inactive).

Turning to GGGCUGGAGUCUGAUACAUTT against Rbm5, the z-score was 3.39 (active).

Regarding CGAGCAAGCUUCUACAUACTT against AI182371, the z-score was 0.438 (inactive).

In the case of GGCGGUGAAGUCUAAGGCATT against H1f5, the z-score was 1.54 (inactive).

GCUGUACGAGCAUACUGUGTT against Tnxb: the z-score is -1.46 (inactive).

For the sequence GGCUAAAGAGUCCUCGGUGTT against Serpina5, the z-score is 0.594 (inactive).

Consider GGAUUCAGAAGCAGCAACATT against Nr1h2, for which the z-score is -2.29 (active).

For GGAGUUUUCAGCAACAAAUTT against Fgf5, the z-score is -0.829 (inactive).

On to CCCUUGCUUGCUAAGAUUUTT against Scyl3, for which the z-score is -0.684 (inactive).

GGGCUACUCAAAGAAGAUATT against Galnt5: the z-score is -0.357 (inactive).

In the case of GGUGUCCAUGCUAGCUGUATT against Best2, the z-score was 2.97 (active).

For CCUGGAGAGUGAUACGUUCTT against Serpina1f, the z-score is -0.228 (inactive).

With GGUUUGAUGUUAGACAACGTT against Trim34a, the z-score is 0.652 (inactive).

For the sequence GGACACUUUCAGACCUUAGTT against Ankrd27, the z-score is -0.116 (inactive).

Turning to GGAUCUUGAAGACCAAAAATT against Kazn, the z-score is -2.14 (active).

As to GGAGCAGCUGAGAGAAAAATT against Ccdc144b, the z-score is -0.413 (inactive).

Consider GGCUUUAAAGAAUGAUUCATT against Cfap97, for which the z-score was 0.197 (inactive).

As to CCGUGGACUAUAACAACUCTT against Mgat5b, the z-score was 1.61 (inactive).

With GGACUUUGAAAAAGAUGCATT against Fkbp7, the z-score was 1.21 (inactive).

With GGGAUUGUAACAGCAUCCCTT against Epha6, the z-score was 0.594 (inactive).

Regarding GGCUUAAGUGUGCAGCUACTT against B3gnt4, the z-score was -0.479 (inactive).

For the sequence GGAGUACAUGGUGAUGUUGTT against Prss43, the z-score was -2.6 (active).

Regarding GGCAAUGUCAGAGCUAAUCTT against Mettl25, the z-score was 0.596 (inactive).

GCUUUUUGAGUCUGAUUUATT against Dmgdh: the z-score is 0.413 (inactive).

For the sequence GCUGACUCUUAGAUAAAUATT against Seh1l, the z-score is -0.81 (inactive).

CCUAUAGCAGUGGUUUUCATT against Ece2: the z-score is 2.22 (active).

As for GGCAUUGCUGGACUUUGAATT against Mvp, the z-score is -1.71 (inactive).

Consider GCCAUUAAGAUCGCUUACUTT against Selenop, for which the z-score is -0.432 (inactive).

Consider CGAAUAGGGAGCCAUAAGATT against Tubb6, for which the z-score is 1.66 (inactive).

As for GGUGUGUUUUAUGUGUCCCTT against Ctif, the z-score is 2.62 (active).

Regarding GCCAAGACCAUUCAGCCUUTT against Zfp579, the z-score is -0.394 (inactive).

For the sequence GGCGAUAAGGAACAGAAGUTT against Ppp3r1, the z-score is -0.199 (inactive).

On to GCUCAAUUGUGGAGCAGUCTT against Cd5l, for which the z-score is -0.247 (inactive).

Consider GCCUAGUUCUUUAUGCUAUTT against Golga4, for which the z-score was 4.37 (active).

On to GCUCCUCCAGAUACAUGCUTT against Tbrg1, for which the z-score is -0.741 (inactive).

Regarding GGAACUAGCCUUCACUGACTT against Rabggta, the z-score was 0.931 (inactive).

For the sequence GGUCAUACAUUUGUCAUCATT against Bend7, the z-score is -0.336 (inactive).

As for GCAACCAUUCUGGUAUUACTT against Zfp108, the z-score was 0.904 (inactive).

As for GCAAGUUCGAAUCCUCCGUTT against Dach2, the z-score was 4.72 (active).

As to GAUAUCACGGUCAUCUGUCTT against Pde6h, the z-score was -0.19 (inactive).

For GGUGUUUACUUCCUCAGAATT against Slc9b2, the z-score is -0.373 (inactive).

On to GGUGUGGUCAUUCCAAAUGTT against Ms4a8a, for which the z-score is 0.042 (inactive).

Regarding GGAUGCAGAUGCUGUGGACTT against S100a1, the z-score is -0.918 (inactive).

For the sequence GCUGCACGAUCGGAAUGGUTT against Ssh1, the z-score is -0.678 (inactive).

Consider GGAUGAAUGCAGCUUCCAUTT against Myh14, for which the z-score was 2.35 (active).

Consider CCAUAGACUAUUAUCCUUATT against Uhrf1bp1l, for which the z-score is -0.282 (inactive).

Regarding GCCAUUUGAAGGCUUUUGUTT against D130079A08Rik, the z-score is -0.555 (inactive).

GGAACGUAAACUAAGCCCGTT against Foxb1: the z-score is 0.458 (inactive).

In the case of GGUGAUCAGCAUGGUGGGUTT against Pold1, the z-score is 0.208 (inactive).

For the sequence GGCAUGAGCUAUCAGGACUTT against Efcab6, the z-score was 1.37 (inactive).

GGACAUAAGAGAAUGGUCATT against Lpp: the z-score is 2.07 (active).

As to GGUAUUAGCAAUUUUCUGGTT against Olfr619, the z-score is -0.681 (inactive).

For GGACUGAAGUCCUUGACACTT against Lgi3, the z-score was -1.46 (inactive).

With CCCUAUUUGUCAACGAUUATT against Lrrc24, the z-score was -0.662 (inactive).

For the sequence GGUUUCUAUAAAUCUCCCUTT against Eif4b, the z-score is 0.895 (inactive).

As for GGCUCAUGGUUAUUGUAAUTT against Olfr1198, the z-score is -0.385 (inactive).

For the sequence GCACUGUUUGUGCAAACAATT against C130071C03Rik, the z-score was -2.22 (active).

Regarding GGAUUCUCACCAAAUACUUTT against Oprd1, the z-score was 0.305 (inactive).

GGACCAAGGCUUUAUGAACTT against Crygn: the z-score is 0.404 (inactive).

Consider GGGCCUUCAAAACGAGAAGTT against Cyp4f39, for which the z-score was 0.339 (inactive).

With GGUUCCUAAGGAUGAACUUTT against Akr1c14, the z-score was -0.186 (inactive).

Take GGAAUCGGUGGCCAUCAAUTT against Olfr771: the z-score is 0.458 (inactive).

Regarding GGAACAUCAAGGGAAUUAUTT against Zfp638, the z-score was 2.36 (active).

GGUGCCAACCUCAAUUCAUTT against Hnf4a: the z-score was 1.9 (inactive).

GGGAGAUCUCCAACACCAATT against Dipk1b: the z-score was -1.02 (inactive).

(Values after PubChem BioAssay AID1508600 (Functional Genomics Laboratory (NCATS/FGL), 2020).)
